Data as given in PubChem BioAssay (NCI).
About 79,000 compounds went through this panel and 15% of them were active in at least one assay; those are over-represented in the sample as a whole. No stated cut-off is given here; in the data, active means growth inhibition above about 70%; inactive means the rest. Where a SMILES comes first, the peptide text is derived from it. The star is where a group is joined. Boc = CC(C)(C)OC(=O)*; OBn = c1ccc(CO*)cc1

How the values were obtained:
[1] = NCI Yeast Anticancer Drug Screen. Data for the rad50 strain (AID 155);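 further: 0% = growth of vehicle-only cultures of the same strain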; settings: S. cerevisiae rad50 strain growth inhibition; at 50.0 µM; active compounds read high
How it was run: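 Growth of the mutant yeast was measured after compound exposure and referenced to vehicle-treated cultures.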

[2] = NCI Yeast Anticancer Drug Screen. Data for the mec2-1 strain (AID 157); settings: S. cerevisiae mec2-1 strain, at 50.0 µM, active compounds read high
How it was run: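 Test agents were screened against the mec2-1 yeast strain, with defined DNA repair or cell cycle alteration. Growth was scored as inhibition against vehicle-only controls.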

[3] = NCI Yeast Anticancer Drug Screen. Data for the sgs1 mgt1 strain (AID 161);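 further: 0% = growth of cultures given vehicle only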; settings: S. cerevisiae sgs1 mgt1 strain, at 50.0 µM, active compounds read high
How it was run: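 Mutant yeast exposed to compound; growth scored against vehicle-only wells.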

[4] = NCI Yeast Anticancer Drug Screen. Data for the cln2 rad14 strain (AID 165);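 further: 0% = growth equal to vehicle treated cultures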; settings: S. cerevisiae cln2 rad14 strain, at 50.0 µM, active compounds read high
How it was run: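 Growth of compound-exposed yeast (cln2 rad14 genotype) measured and expressed as inhibition relative to vehicle.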

[5] = NCI Yeast Anticancer Drug Screen. Data for the bub3 strain (AID 167); settings: S. cerevisiae bub3 mutant strain, at 50.0 µM, active compounds read high
How it was run: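 Whole-cell yeast assay. The mutant strain was incubated with compounds, and growth inhibition was determined by comparison with vehicle-treated cells.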

[6] = NCI Yeast Anticancer Drug Screen. Data for the mlh1 rad18 strain (AID 175); settings: S. cerevisiae mlh1 rad18 strain growth inhibition; at 50.0 µM; active compounds read high
How it was run: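 In this whole-cell yeast screen, a strain with altered DNA damage repair is challenged with compound, and its growth is measured against matched vehicle-treated controls.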

Measured: growth inhibition

CCOC(=O)c1ccccc1S(=O)(=O)c1ccccc1C(=O)OCC
inactive: [1] 1.4% | [2] 16.9% | [3] 9.85% | [4] 11.2% | [5] 5.2% | [6] 10.4%

NC(N)=Nc1cccc2c1CC=CC2
inactive: [1] 0.2% | [2] -3.45% | [3] -5.3% | [4] -5.7% | [5] 2% | [6] -0.2%

COc1cc(Cl)ccc1NC(=O)Oc1ccc2ccccc2c1
inactive: [1] 11.8% | [2] 14.2% | [3] 13% | [4] 9.2% | [5] 14.4% | [6] 9.4%

Cc1cc(C)c(C#N)c(NN)n1
inactive: [1] -5.35% | [2] -2.8% | [3] 11.1% | [4] 12.2% | [5] -0.5% | [6] -1.05%

O=P(CCCCBr)(NCc1ccccc1)c1ccccc1 (stereo not given)
inactive: [1] 5.25% | [2] 7.85% | [3] 15.9% | [4] -19.9% | [5] 14.8% | [6] 13.2%

CC(C)C(CC1CCCCC1)C(C)O (stereo not given)
inactive: [1] -7.65% | [2] -0.45% | [3] -14.6% | [4] -14.4% | [5] -9.35% | [6] -17.6%

COC1=CC(=O)C(=O)C=C1C(C)(C)C
inactive: [1] 49.2% | [2] 40.3% | [3] 48.8% | [4] 2.45% | [5] 49.4% | [6] 9.55%

COc1cc2c[n+](C)c3c(c2cc1OC)Cc1cc2c(cc1-3)OCO2
inactive: [1] -27.5% | [2] -13.2% | [3] 1.8% | [4] 18.9% | [5] -14.7% | [6] 6.25%

O=C(O)c1cccc([N+](=O)[O-])c1C(=O)O
inactive: [1] 15.3% | [2] 11.3% | [3] 11.4% | [4] 7.9% | [5] -1.9% | [6] 17.2%

O=C1c2ccccc2C(C2c3ccccc3C(=O)c3cc(Br)ccc32)c2ccc(Br)cc21 (stereo not given)
inactive: [1] 4.25% | [2] -35.1% | [3] -9.5% | [4] -48.9% | [5] -14.1% | [6] -18.2%

CCCCOC(=O)COc1ccc(OC)cc1
inactive: [1] -4.5% | [2] -22.1% | [3] -13.3% | [4] -34.6% | [5] 3.45% | [6] 6.2%

N#Cc1nc(NC(=O)c2ccccc2C(=O)O)c(C#N)[nH]1
inactive: [1] 1.5% | [2] 14.1% | [3] -20.8% | [4] 4.95% | [5] -8.85% | [6] -29.3%

CCOC(=O)C(=O)C(=O)NN(C)C1=NCCN1
inactive: [1] -11.4% | [2] -2.05% | [3] 7.45% | [4] -13.6% | [5] 6.55% | [6] 2%

CC(C)CC(NC(=O)OC(C)(C)C)C(=O)NC(CCC(=O)OCc1ccccc1)C(N)=O (stereo not drawn) (Boc-Leu-Glu(OBn)-NH2; configuration not given here)
inactive: [1] 19.1% | [2] -8.9% | [3] 8.65% | [4] 19.9% | [5] 24.4% | [6] 4.65%

Cc1ccccc1OCC1COCN(C(C)(C)CO)CO1 (stereo not given)
inactive: [1] -11.1% | [2] -4.5% | [3] -5.5% | [4] 7.9% | [5] -13.9% | [6] 16.8%

[N-]=[N+]=NC1CC(n2cc(Cc3ccccc3)c(N)nc2=O)OC1CO (stereo not given)
inactive: [1] -0.1% | [2] -10.6% | [3] 11.4% | [4] 2.95% | [5] 2.9% | [6] -7.05%

CCOC(=O)CS(=O)(=O)C1CCCCC1c1cc(OC)c(OC)c(OC)c1 (stereo not given)
inactive: [1] 3.25% | [2] -3.2% | [3] -5% | [4] -6.7% | [5] 0.6% | [6] 10.4%

O=C1NC(=O)C(F)(F)C1(F)F
inactive: [1] 4.9% | [2] 7.3% | [3] -6.45% | [4] -1.1% | [5] 0.25% | [6] 4.35%

O=N[O-].O=N[O-].[Co].[NH-]CC[N-]CC[N-]CC[NH-]
inactive: [1] 10.4% | [2] 7.2% | [3] 1.9% | [4] 3.65% | [5] 19.6% | [6] 11%

O=C1OCCOCCOCCOCCOCCOCCOC(=O)c2cccc1n2
inactive: [1] 28.9% | [2] -0.7% | [3] 7% | [4] 13.3% | [5] -0.35% | [6] 9.6%
